Measurements taken from ChEMBL document CHEMBL3988442, “University of Dundee, Small-Polar-MMV Screening Library” (2021).
The campaign covered roughly 48,000 compounds. About 13,000 (27%) showed an effect of 50% or more. The list shows a part of the results.

system: Wolbachia pipientis; assay: Anti-Wolbachia Cell-Based Screen; assay type: functional; set-up: scale not given: in the data most compounds retested in dose-response had high values; conditions: 5 µM

SMILES | Percent Effect
CCS(=O)(=O)N1C[C@@H](c2cc(O)nc(C)n2)[C@H](c2ccccc2F)C1 | 95.46%
Cc1cc(CS(=O)(=O)c2ccccc2)no1 | -12.79%
CCCn1cnnc1CNC1CCSC1 (centres undefined) | 5.781%
COc1cnc(C2(O)CCN(C(=O)c3ccncc3)CC2)c(OC)n1 | -4.993%
Cc1cc(C)n(NC(=O)c2ccc(Cl)cc2Cl)c(=O)c1 | 111.9%
COc1ccc(OC)c(C(C)NC(=O)Nc2nnc(C)s2)c1 (centres undefined) | -19.71%
CN(C)C(=O)COCc1cncc2c1CCN(Cc1nccn1C)C2 | -3.709%
CN1CCN(CC2(O)CCCN(C(=O)Cc3cccc(O)c3)CC2)CC1 (centres undefined) | 188.6%
CC(C(N)=O)S(=O)(=O)Cc1cc(Cl)c2c(c1)OCO2 (centres undefined) | -4.736%
COc1ccc(CCC(=O)N2CCCCC2Cn2cccn2)cc1F (centres undefined) | 155.4%
Cc1cnc(C(=O)N2CC[C@H]3[C@@H]2CCC(=O)N3c2cccnc2)cn1.O=C(O)C(F)(F)F | 0.08604%
Cc1cnn(C2CCCN(C(=O)c3cn4ccccc4n3)C2)c1 (centres undefined) | 104.2%
COC(=O)NCC(=O)N(C)CC1Cc2ccccc2CN1C (centres undefined) | -16.07%
O=C(c1ccccn1)N1C[C@@H]2CC[C@H](C1)N(C(=O)CCC(F)(F)F)C2 | -20.57%
CC(C)C(C)(C#N)NC(=O)Cn1cc(C(N)=O)c(-c2ccccc2)n1 (centres undefined) | 12.8%
COC(=O)C1CCCN1C(=O)c1ccc(-n2nc(C)cc2C)cc1 (centres undefined) | -11.77%
CC(C)COC(=O)N1CCN(C(=O)c2ccc3nccn3c2)CC1 | -2.651%
Fc1cccc(-n2ccc(CN3CCCC3Cn3cccn3)n2)c1 (centres undefined) | 141.1%
Cc1ccn(CCC(=O)NC(C)Cc2ccco2)n1 (centres undefined) | 108%
CC(O)CN1CCN(C(=O)c2cnn(-c3ccc(Cl)cc3)c2)CC1 (centres undefined) | -6.081%
CCOC(=O)c1cn(CC(O)c2ccccc2OC)nn1 (centres undefined) | -11.75%
O=c1[nH]nc(CNc2ncc(Br)cn2)[nH]1 | 1.625%

SMILES | Percent Effect
O=C1Nc2ccccc2NC12CCN(Cc1nnc(C3CC3)o1)CC2 | 10.49%
COCC1CC2(CCN(C(=O)c3cccc(C)c3)CC2)CO1 (centres undefined) | -11.23%
Cc1nnc(CN2CCC(Oc3ccc(F)cc3)CC2)o1 | -12.54%
O=C1NC2(Cc3ccccc31)CN(CC1CCOCC1)C2 | 125.6%
Cc1cc(C)c2c(N(C)CC3COCCO3)ncnc2n1 (centres undefined) | -3.038%
CC(=O)N[C@@H]1CN(C(=O)c2csc(C(C)C)n2)C[C@H]1C(C)C | -24.56%
Cc1ncc2c(n1)CCCC2NC(=O)c1ccc(Cn2cccn2)cc1 (centres undefined) | 102.9%
Cn1cc(-c2nnc3sc(C4CCC4)nn23)cn1 | 131.8%
Cn1cnnc1CN1CCC2(CCCN(C3CCCC3)C2=O)C1 (centres undefined) | 103.4%
Cc1cc(CNC(=O)NCc2ccccc2N2CCOCC2)no1 | -16.89%
Brc1cccc(C2(CNCc3cc[nH]c3)CCOCC2)c1 | -10.11%
CC(=O)N1CCN(CC(C)(O)c2cccc(C(F)(F)F)c2)CC1 (centres undefined) | 108.1%
c1cn(CC2CC2)c(C2CCN(CCC3CCOC3)CC2)n1 (centres undefined) | -2.095%
Cc1noc(C(C)N2CCN(c3ncnc4ccccc34)CC2)n1 (centres undefined) | -16.31%
CCOCCN1CCC(c2cncc(C)n2)CC1 | 133%
NC(=O)CN1CCC(NC2CSCCc3ccccc32)CC1 (centres undefined) | -6.664%
O=C(NCC(F)(F)F)C1CCC(=O)N(C2CCCC2)C1 (centres undefined) | 11.17%
COC[C@@]12CC[C@@H](N3CCOCC3)C[C@H]1CCN(c1ccc(Cl)cn1)C2 | -5.579%
COCC(=O)N1CCc2ccccc2C12CCNCC2.Cl | 112.7%
O=C(CNC(=O)C1CC1)Nc1c(F)cccc1Oc1ccccc1 | -3.554%
Cc1ccnc(C2CCN(C(=O)c3cnn(C)c3)C2)n1 (centres undefined) | 83.36%
Cc1cc(NC(=O)CCN2CCCC2Cn2cccn2)no1 (centres undefined) | 85.34%

SMILES | Percent Effect
CN(Cc1cccnc1)CC1CN(C(=O)C2CC2)Cc2nccn2C1.O=C(O)C(F)(F)F.O=C(O)C(F)(F)F (centres undefined) | -3.173%
CCOC(=O)N1CC(=O)N(CCc2ccccc2)CC(O)C1 (centres undefined) | 123.2%
FC(F)(F)Oc1ccc(-c2noc([C@@H]3Cc4nc[nH]c4CN3)n2)cc1 | -8.285%
Cc1cc(Br)ccc1C(=O)N(C)CCNS(C)(=O)=O | -13.91%
CCc1cnc(N2CCc3ncnc(N4CCN(C)CC4)c3CC2)nc1.O=C(O)C(F)(F)F | -0.8279%
COC(=O)N1CCCCC1C(=O)N1CCN(c2ncccc2C)CC1 (centres undefined) | -6.544%
O[C@@H]1C[C@@H](c2nc(Cc3ccccc3)no2)N(Cc2ncc[nH]2)C1 | 0.9239%
CS(=O)(=O)NC1CCCN(Cc2ccc(OCc3ccccn3)cc2)C1 (centres undefined) | 2.735%
CC(C)(C)C(=O)N1C[C@H](c2ccsc2)[C@H]2CN(C3CCCC3)CC[C@H]21.Cl | 191.9%
CN(C)CC1CN(c2ncnc3[nH]ccc23)CCO1 (centres undefined) | 4.502%
CCc1csc(NC(=O)NCc2ccccn2)n1 | -8.56%
N#Cc1cccc(N2CCC3(CC2)Nc2ccccc2NC3=O)n1 | -5.007%
O=C(NC[C@H]1OC[C@@H](NC2CCOCC2)[C@@H]1O)Nc1ccccc1 | 14.81%
COCC(=O)N1CCC(c2nc3ccc(N4CCOCC4)cn3n2)CC1 | -4.439%
COc1ccc2c(c1)CC(C1CCOCC1)N(C(=O)c1cnccn1)C2 (centres undefined) | 143.6%
O=C(NC1(C(=O)O)CCCC1)C1Cc2cc(F)ccc2O1 (centres undefined) | -1.866%
CNC(=O)CCc1cc(C2CCNCC2)nc(C)n1.Cl.Cl | 115.3%
NC(=O)C(NC(=O)Cc1cnn(-c2ccccc2)n1)c1ccccc1 (centres undefined) | -10.55%
CC1c2ncc(CNC(=O)C3CC3)n2CCN1CC1CCC1.O=C(O)C(F)(F)F (centres undefined) | 88.49%
CN1CCC2(CCN(C(=O)c3ccccc3)CC2)C1 | -23.98%
O=S(=O)(CCNCc1ccc2c(c1)CCO2)N1CCOCC1 | 0.3646%
CCc1nnc2n1CCN(C(=O)c1ccc(C(F)(F)F)nc1C)C2 | 5.32%

SMILES | Percent Effect
CNC(=O)CN1CCC(c2nn(C)c(=O)n2-c2ccccc2)CC1 | 1.276%
CCOC(=O)N1CCC2(CCCN(C3CCOCC3)C2=O)C1 (centres undefined) | 112%
Cc1cnn(CC2CCCN2c2ncnc3sccc23)c1 (centres undefined) | -4.98%
OCCCN1CCOC(c2ccc(F)cc2)C1 (centres undefined) | 108.3%
Cc1noc(C)c1CN1CCc2ncnc(-c3ccc(F)cc3)c2CC1.O=C(O)C(F)(F)F | 85.48%
COc1c(CNCc2cnn(C)c2)c(C(C)C)nn1C | -6.64%
O=C(C1CCOc2ccccc21)N1CCOc2ccc(F)cc21 (centres undefined) | 2.761%
O=C1NCCCN1Cc1nc(-c2ccc(N3CCCCC3)cc2)no1 | -15.88%
Cc1ccc(C)c(-c2[nH]c3ccccc3c2C(=O)O)c1 | 107.7%
CC(C)c1cc(C(=O)N(c2ccc(F)cn2)C2CCOCC2)nn1C | -15.95%
CCc1ccc(CN2CCN(c3ccc(C(N)=O)cn3)CC2)nc1 | 17.95%
O=C(NCCC1CCCCO1)c1coc(COc2ccc(F)cc2)n1 (centres undefined) | -18.68%
O=C(C1CCOCC1)N1C[C@H]2CC[C@@H]1CN(C1Cc3ccccc3C1)C2 | 13.64%
Cc1nccn1-c1ccc(C(C)NCCC(C)C)cc1 (centres undefined) | -1.351%
O=C(NCC1CCC2(CC1)OCCO2)c1ccncc1F | -3.003%
COc1ccc(CNCc2cc(Br)c3c(c2)OCO3)cc1 | -3.854%
O=C(CCc1ccsc1)NCc1ccnc(OC2CCOCC2)c1 | -13.16%
OCC(CO)N1CCC(c2nccnc2Nc2cnccn2)CC1 | 132.8%
CCC(O)CN1CCN(C(=O)C2(c3ccc(C)c(OC)c3)CC2)CC1 (centres undefined) | -7.505%
CC(=O)N1CCCC1c1cncc(Oc2ccc(F)cc2)n1 (centres undefined) | 97.95%
CS(=O)(=O)N1CC2(CCN(CC3CC3)C2)Cc2ccccc21 (centres undefined) | 119.1%
CCCNC(=O)c1ccc2c(c1)C(=O)N(CC(C)C)C2=O | 12.13%

SMILES | Percent Effect
Cl.OC[C@H]1CC[C@]2(CC1)CN(Cc1ccccn1)Cc1ccccc1O2 | -8.81%
COCCN1CC(C(=O)NCc2cccnc2-n2cccn2)CC1=O (centres undefined) | 120.6%
CCC(O)CN1CCN(C(=O)c2cccn2Cc2ccccc2)CC1 (centres undefined) | -11.52%
O=C(O)C(F)(F)F.O=C(O)C(F)(F)F.c1cc2c(cc1CN1CC[C@H]3[C@H]1CCN3CC1CC1)OCO2 | -18.3%
Fc1cccc(NCc2ncc[nH]2)c1 | -11.31%
Cc1ccccc1CN(C)C(=O)CN1CCOC(Cn2cccn2)C1 (centres undefined) | 111%
CC(Sc1nnnn1C1CCOCC1)C(F)(F)F (centres undefined) | 4.015%
COc1ccc(CNc2nncs2)cc1F | -12.2%
CNCCCNc1nc(C2CCCC2)nc2c1cnn2C | -5.607%
Cc1ccc(N(C)Cc2nnnn2C2CC2)c(C)c1 | -2.761%
NC(=O)C1CCN(C(=O)CSC2CCCc3ccccc32)CC1 (centres undefined) | -6.301%
Cn1ccnc1CN1CCCC(Cc2ccccn2)C1 (centres undefined) | -12.05%
NC(=O)C1CCCN1CCCc1ccc(C(F)(F)F)cc1 (centres undefined) | -6.15%
CNc1cc(CNC(=O)c2cccnc2)nc(-c2ccncc2)n1 | 94.55%
COCCOCC(=O)N1C[C@H]2CC[C@@H]1CN(C1Cc3ccccc3C1)C2 | 11.56%
CC(=O)N1CCN(C(=O)C(C)Nc2ccc3ncsc3c2)CC1 (centres undefined) | -9.61%
CC(c1ccccc1)N(C)C(=O)CN1CCCc2cccc(F)c21 (centres undefined) | 5.525%
O=S(=O)(C1CC1)N1CC[C@]2(C[C@H](OCC3CCOCC3)CO2)C1 | 2.042%
O=C(Nc1ccc(Cl)cn1)C1CCCN(CCc2ccncc2)C1 (centres undefined) | -1.04%
COC(=O)CNC(=O)C1(NC(=O)c2ccc3[nH]ncc3c2)CCCC1 | 5.444%
OCCN1CCC(CNCc2ccc(Br)cc2)CC1 | -27.23%
